Data reported in PubChem BioAssay (EPA / NIEHS).
Values joined by “and” are separate entries in the source; they are usually repeats but may differ in a detail not shown here. Equal values may be shown once. Results filed as inconclusive are left out. Where a structure was tested more than once in an assay, its records may differ in their call. Active and inactive are the calls of the source. Rule for the calls, unless noted: active = hit-call score of the fitted dose curve at least 0.9, where 1 is the maximum; inactive = score below 0.9.

Legend:
[1] = system: SRY-box transcription factor 2 (SOX2) Protein Expression, Deisenroth Lab, SOX2 (gene 6657); test: CCTE_Deisenroth_DEVTOX-GLR_Endo_SOX2: CCTE's DevTox GLR-Endo Assay Evaluation of SRY-box transcription factor 2 (SOX2) Protein Expression, Deisenroth Lab (AID 2284412; active = hit-call score of the fitted dose curve at least 0.9, where 1 is the maximum)
How it was run: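 Endpoint is percent SOX2-positive cells (SOX2+ count/total cells) minus 0.2% DMSO control, from high-content imaging of fixed, nuclear-stained RUES2-GLR cells. Dosing twice at 24 h intervals over 48 h differentiation, 1 nM–200 uM in 10 points.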

[2] = system: SRY-box transcription factor 17 (SOX17) Protein Expression, Deisenroth Lab, SOX17 (gene 64321); test: CCTE_Deisenroth_DEVTOX-GLR_Endo_SOX17: CCTE's DevTox GLR-Endo Assay Evaluation of SRY-box transcription factor 17 (SOX17) Protein Expression, Deisenroth Lab (AID 2284413)
How it was run: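 Fluorescent microscopy of a SOX17 reporter in RUES2-GLR pluripotent cells scored endoderm differentiation after 48 h and two 24-h-spaced exposures. Values are percent change in SOX17+ population against 0.2% DMSO, n=4 experimental replicates.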

[3] = CCTE_Padilla_ZF_Score.Craniofacial: CCTE's 144 Hour Post-fertilization zebrafish Assay Score for Craniofacial Malformation, Padilla Lab (AID 2284405)
How it was run: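 Craniofacial defects were scored at 6 dpf by two blinded observers using stereomicroscopy. Exposure of wild-type embryos began at 6–8 hpf in sealed wells of 10% Hanks' solution at 26C, with chemical removed by rinsing at 5 dpf.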

[4] = CCTE_Padilla_ZF_Score.Edema: CCTE's 144 Hour Post-fertilization zebrafish Assay Score for Edema Malformation, Padilla Lab (AID 2284406)
How it was run: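 Edema scored at 6 dpf by two blinded observers under a stereo microscope, in single outbred wild-type larvae exposed from 6-8 hpf in sealed wells (Hanks', 26C, 14:10 h light) and chemical-free after a 5 dpf rinse.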

[5] = CCTE_Padilla_ZF_Score.Spine: CCTE's 144 Hour Post-fertilization zebrafish Assay Score for Spine Malformation, Padilla Lab (AID 2284407)
Method: CCTE_Padilla_ZF_Phenotype_Score is a whole embryo, multiplexed assay using zebrafish ova exposed for 144 hours post fertilization on a 96-well plate.CCTE_Padilla_ZF_Score.Spine is one of one assay component(s) measured or calculated from the CCTE_Padilla_ZF_Phenotype_Score assay. It is designed to make measurements of zebrafish development as detected with brightfield microscopy of developing zebrafish embryos.Data from the assay component CCTE_Padilla_ZF_Score.Spine was analyzed into 1 assay endpoints. This assay endpoint, CCTE_Padilla_ZF_Score.Spine, was analyzed in the positive analysis fitting direction relative to DMSO as the negative control and baseline of activity. Using a type of viability reporter, gain-of-signal activity can be used to understand changes in developmentals as they relate to the whole embryo. To generalize the intended target to other relatable targets, this assay endpoint is annotated to the zebrafish development intended target family, where the subfamily is body axis morphogenesis.
Zebrafish husbandry: Wild type adult zebrafish (Danio rerio; undefined outbred stock obtained from Aquatic Research Organisms, Hampton, NH, 03842) were housed in an AAALAC-approved animal facility at 28C with a 14:10 h light: dark cycle (lights on at 08:30 h). Adult fish (2-3 females per male; density = 15-20 adults per tank) were kept in one of several 9-liter (L) flow-through colony tanks (Aquaneering Inc., San Diego, CA). All adults in a colony tank were placed in a 2 L (static) breeding tank (Aquatic Habitats, Apopka, FL) one hour prior to light onset. Typically, adults from two to three colony tanks were mated on the same day. Two hours after light onset the adults were returned to the colony tank. All embryos were gathered from each breeder tank, pooled, and placed in a 28C water bath for 2 h, followed by two washes with 0.06% bleach (v/v) in 10% Hanks' Balanced Salt Solution (13.7 mM NaCl 0.54 mM KCl, 25 uM Na2HPO4, 130 uM CaCl2 100 um MgSO4 and 420 um NaHCO3,), hereafter referred to as Hanks' solution, for 5 min in order to remove any residual bacteria or fungi. Immediately following washing, the embryos were examined, and healthy embryos were separated from dead or unfertilized eggs and moved into fresh Hanks'. Chemical exposures: Zebrafish embryos were exposed in 96-well plates. Between 6- and 8-hours post fertilization (hpf), healthy embryos (with chorions) were transferred, one embryo per well, into 96 well (0.5 mL) microtiter plates (Cell Culture-Treated, Flat-Bottom Microplate 96 well [Corning Costar, Kennebunk, ME; Cat 09-761-145]) filled with 200 uL of Hanks' solution. A random number generator was used to assign the order in which the rows of embryos were plated in 96 well plates each week. After plating, the embryos were dosed with 0.8 uL of the chemical dosing solution then immediately sealed with AlumaSeal II (Excel Scientific Inc, Victorville, CA) to prevent volatilization of the chemicals, and then placed in a leakproof secondary container. These containers were placed in an incubator maintained on a 14:10 h light: dark cycle at 26C for rearing. On 5 dpf, live larvae were gently moved out of the plate with test chemicals and into a new 96 well mesh plate (Millipore Corp., Bedford, MA) with just the Hanks' solution. Once within the mesh well plate, the animals were rinsed with 400 uL of fresh Hanks' three times, and then the plates were covered with a non-adhesive material (Microseal A, BioRad, Hercules, CA), plate lid added, and then plate sides wrapped in Parafilm (PM992, Bermis Company, Neenah, WI), and returned to the incubator. […]

[6] = CCTE_Padilla_ZF_Score.Swim_bladder: CCTE's 144 Hour Post-fertilization zebrafish Assay Score for Swim Bladder Malformation, Padilla Lab (AID 2284408)
How it was run: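 Swim bladder inflation scored at 6 dpf by two blinded observers under a stereo microscope. Exposure ran from 6–8 hpf in sealed wells of 10% Hanks' at 26C, with rinsing at 5 dpf; DMSO served as baseline.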

[7] = CCTE_Padilla_ZF_Score.Position: CCTE's 144 Hour Post-fertilization zebrafish Assay Score for Position, Padilla Lab (AID 2284409)
How it was run: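 Wild-type zebrafish embryos (with chorions) exposed singly from 6–8 hpf in sealed wells of Hanks' solution at 26C, rinsed at 5 dpf. At 6 dpf, blinded assessors scored abnormal water-column position by brightfield stereomicroscopy, relative to DMSO.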

[8] = CCTE_Padilla_ZF_Score.Living: CCTE's 144 Hour Post-fertilization zebrafish Assay Score for Viability, Padilla Lab (AID 2284410);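 note: larval death at 6 dpf judged by absent heartbeat or coagulation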
How it was run: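 Mortality at 6 dpf, judged as absent heartbeat or coagulation by two blinded observers, after sealed static exposure beginning at 6–8 hpf at 26C. Larvae were rinsed free of chemical at 5 dpf, and activity was fitted relative to DMSO.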

[9] = CCTE_Padilla_ZF_Score.General: CCTE's 144 Hour Post-fertilization zebrafish Assay Score for General Malformation, Padilla Lab (AID 2284411)
How it was run: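 Malformation, death and hatching were scored at 6 dpf by two blinded observers under a stereo microscope. Embryos were dosed singly from 6-8 hpf in sealed plates of 10% Hanks' at 26C and rinsed on 5 dpf; DMSO baseline.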

[10] = CCTE_Padilla_ZF_Score.Tail: CCTE's 144 Hour Post-fertilization zebrafish Assay Score for Tail Malformation, Padilla Lab (AID 2284414)
How it was run: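 Tail malformations were scored at 6 dpf by two blinded assessors under a stereo microscope. Chorionated embryos had been exposed from 6-8 hpf in sealed wells of 10% Hanks' at 26 C, then rinsed free of chemical at 5 dpf.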

Measured: AC50

C[C@@H]1C[C@H]2[C@@H]3CCC4=CC(=O)C=C[C@]4(C)[C@@]3(F)[C@@H](O)C[C@]2(C)[C@@]1(O)C(=O)COP(=O)(O)O
inactive: [1] | [2]

OCCC(F)(F)C(F)(F)C(F)(F)C(F)(F)C(F)(F)C(F)(F)C(F)(F)C(F)(F)F
active: [8] 78.3 µM | [9] 88.8 µM
inactive: [3] | [4] | [5] | [6] | [7] | [10]

C=C(C)C(=O)OCCC(F)(F)C(F)(F)C(F)(F)C(F)(F)C(F)(F)C(F)(F)F
inactive: [3] | [4] | [5] | [6] | [7] | [8] | [9] | [10]

CCCCCCCCCCCCCC[N+](C)(C)C
inactive: [9]

OCCC(F)(F)C(F)(F)C(F)(F)C(F)(F)C(F)(F)C(F)(F)F
active: [3] 30.1 µM | [4] 16.5 µM | [6] 52.7 µM | [9] 2.19 µM
inactive: [5] | [7] | [8] | [10]

NCC(F)(F)C(F)(F)C(F)(F)C(F)(F)C(F)(F)C(F)(F)C(F)(F)F
inactive: [3] | [4] | [5] | [6] | [7] | [8] | [9] | [10]

CC(O)CO (stereo not drawn)
inactive: [2]

CC1=C(/C=C/C(C)=C/C=C/C(C)=C/C(=O)O)C(C)(C)CCC1
active: [1] 16 µM | [2] 0.102 µM

FC(F)(I)C(F)(F)C(F)(F)C(F)(F)C(F)(F)C(F)(F)I
active: [3] 34.5 µM and 26.6 µM | [4] 19.1 µM and 5.34 µM | [5] 6.93 µM | [6] 10.9 µM and 8.3 µM | [7] 28 µM and 4 µM | [8] 88.8 µM | [9] 15.6 µM and 5.69 µM
inactive: [5] | [8] | [10]
